# From PubChem BioAssay (EPA / NIEHS)
# Calls of active or inactive are those of the source. How the source made its calls: active means hit-call score of the fitted dose curve at least 0.9, where 1 is the maximum; inactive means score below 0.9.
# Read-out: ATP-citrate lyase (ACLY), ACLY (gene 47)
# Assay: LTEA_HepaRG_ACLY: Life Technologies and Expression Analysis (LTEA) Assay for ATP-citrate lyase (ACLY) using HepaRG (AID 2283466)
# Settings: mRNA level, 48 h; actives raise or lower the signal
# Outline: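 Differentiated human HepaRG cells in serum-free induction medium exposed 48 h, in duplicate, to eight half-log concentrations from 100 uM top in 0.5% DMSO; ACLY mRNA measured by qRT-PCR, normalized to ACTB, GAPDH, POLR2A, fitted bidirectionally versus DMSO.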
Compound,outcome,AC50
CNC(=O)Oc1cccc2ccccc12,inactive,–
CCSC(=O)N1CCCCCC1,inactive,–
COc1ccc(-c2ccccc2)cc1NNC(=O)OC(C)C,inactive,–
CC(C)=CC1C(C(=O)OCc2coc(Cc3ccccc3)c2)C1(C)C (configuration not stated),inactive,–
OC(c1ccc(Cl)cc1)(c1ccc(Cl)cc1)C(Cl)(Cl)Cl,inactive,–
COC(=O)NS(=O)(=O)c1ccc(N)cc1,inactive,–
CC(C)Oc1cccc(NC(=O)c2ccccc2C(F)(F)F)c1,inactive,–
CS(=O)(=O)c1cc(C(F)(F)F)ccc1C(=O)c1cnoc1C1CC1,inactive,–
CCOP(=O)(OCC)Oc1nc(Cl)c(Cl)cc1Cl,inactive,–
CCOP(=S)(OCC)Oc1nc(Cl)n(C(C)C)n1,–,33.5 µM (active)
CCOc1nc(F)cc2nc(S(=O)(=O)Nc3c(Cl)cccc3Cl)nn12,inactive,–
COP(=S)(OC)SCn1nnc2ccccc2c1=O,inactive,–
CNC(=O)N(C)c1nnc(C(C)(C)C)s1,inactive,–
Clc1nc(Cl)nc(Nc2ccccc2Cl)n1,inactive,–
Nc1c(Cl)c(Cl)nc(C(=O)O)c1Cl,inactive,–
Nc1c(Cl)c(F)nc(OCC(=O)O)c1Cl,inactive,–
CC1(C)CCC(=Cc2ccc(Cl)cc2)C1(O)Cn1cncn1 (configuration not stated),–,34 µM (active)
CSC(=O)c1c(C(F)F)nc(C(F)(F)F)c(C(=O)SC)c1CC(C)C,–,77.9 µM (active)
CCCCC(C#N)(Cn1cncn1)c1ccc(Cl)cc1 (configuration not stated),–,50 µM (active)
O=C(O)c1c(Cl)ccc2cc(Cl)cnc12,inactive,–
O=P(O)(O)CCCl,inactive,–
Cc1cnc(C2=NC(C)(C(C)C)C(=O)N2)c(C(=O)O)c1 (configuration not stated),inactive,–
